Among all 330,000 compounds or so, about 1,900 (0.58%) were called active. Another 4% or so got no clear call; they are omitted. No stated cut-off is given here; in the data, inconclusive means inhibition above about 70% without an active follow-up result; inactive means below that. Not all results are given here. Entries with a potency or affinity are not part of this list.
Experiment: M. tuberculosis growth inhibition, HTS (AID 449762);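 further: bacterial growth assessed after seven days of incubation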
Details: M. tuberculosis H37Rv growth inhibition, 7H9 media; at 25 µM; active compounds read high

| SMILES | inhibition |
| --- | --- |
| O=C(CCS(=O)(=O)c1ccc(Cl)cc1)N1CCN(c2ccccc2F)CC1 | -3.9% (inactive) |
| COc1ccc(OC)c(CN2CCN(C(=O)CCNC(=O)c3ccc(Br)cc3)CC2)c1 | -2.93% (inactive) |
| COc1ccc(OC)c(CN2CCN(C(=O)CNC(=O)c3cc(C)cc(C)c3)CC2)c1 | 1.7% (inactive) |
| CCc1cc(C(=O)NN2C(=O)NC3(CCCCC3)C2=O)sc1C | -5.54% (inactive) |
| Cc1ccc(NC(=O)c2sc(Cl)nc2-c2ccccc2)cc1 | 1.87% (inactive) |
| O=C(NC1CCCCCC1)c1cc(S(=O)(=O)N2CCOCC2)ccc1N1CCCCC1 | -7.36% (inactive) |
| CCCCCCCNC(=O)C1(CC2CC(c3cccc(Br)c3)=NO2)CCN(C(=O)Cc2ccc(F)cc2)CC1 (stereo unspecified) | 1.04% (inactive) |
| CCCCCCCNC(=O)C1(CC2CC(c3ccccc3)=NO2)CCNCC1 (stereo unspecified) | -6.2% (inactive) |
| Cc1ccc(-n2c(SCC(=O)NCCN3C(=O)CSC3=O)nnc2-c2ccccc2)cc1 | -2.1% (inactive) |
| O=C(Nc1ccc(-c2csc(Nc3ccccc3)n2)cc1)c1cccc(C(F)(F)F)c1 | 1.22% (inactive) |
| O=C(Nc1ccc(-c2csc(Nc3cccc(C(F)(F)F)c3)n2)cc1)c1ccccc1 | 50.9% (inactive) |
| O=C(N/N=C1\CCCc2ccccc21)c1ccccc1Cl | 5.05% (inactive) |
| Cc1ccc(C(=O)N/N=C2\CCCc3ccccc32)c(C)c1 | -7.5% (inactive) |
| CCOc1ccc(CN(C)C(=O)c2cccnc2OCC)cc1OC | -1.02% (inactive) |
| CCOc1ccc(C(C)NC(=O)Nc2ccc(F)cc2F)cc1 (stereo unspecified) | 6.1% (inactive) |
| Cn1c(/C=N/c2nc3ccccc3[nH]2)nc2ccccc21 | 43.9% (inactive) |
| C(=N\Nc1nc2ccccc2[nH]1)/c1ccccc1 | 33.3% (inactive) |
| CCOc1ccc(OCCNC(=O)C(NC(=O)c2c(F)cccc2F)C(C)C)cc1 (stereo unspecified) | -12.3% (inactive) |
| COc1ccc(Nc2nnc(SC(C)C(=O)NC3CC3)s2)cc1 (stereo unspecified) | -1.49% (inactive) |
| Cc1c(NC(=S)N/N=C/c2cccc(O)c2)c(=O)n(-c2ccccc2)n1C | -10.1% (inactive) |
| N=c1c2c(-c3ccccc3)c(-c3ccccc3)n(Cc3ccco3)c2ncn1CCCO | 16.4% (inactive) |
| N=c1c2c(-c3ccccc3)c(-c3ccccc3)n(Cc3ccco3)c2ncn1CCO | 52.9% (inactive) |
| O=C(Oc1ccccc1C(=S)N1CCOCC1)c1ccc([N+](=O)[O-])cc1[N+](=O)[O-] | 38.5% (inactive) |

| SMILES | inhibition |
| --- | --- |
| O=C(C1=C(O)C(=O)N(CCOCCO)C1c1cccc([N+](=O)[O-])c1)c1cccs1 (stereo unspecified) | -3.54% (inactive) |
| Cc1ccc(-c2cc(C(=O)N3CC(C)OC(C)C3)c3ccccc3n2)o1 (stereo unspecified) | -3.5% (inactive) |
| COc1ccc2nc(NC(=O)C3CSC4(C)CCC(=O)N34)sc2c1 (stereo unspecified) | 8.66% (inactive) |
| COc1ccc(C(CNC(=O)c2cccc(NS(=O)(=O)c3ccccc3)c2)N(C)C)cc1 (stereo unspecified) | -11.7% (inactive) |
| CCCCCCOC(=O)C(C#N)c1nc2ccccc2nc1N1CCOCC1 (stereo unspecified) | 5.48% (inactive) |
| CCCCCCOC(=O)C(C#N)c1nc2ccccc2nc1N1CCCCC1 (stereo unspecified) | 6.23% (inactive) |
| CCOC(=O)CC(=O)CSc1nccc(-c2cccnc2)n1 | 2.54% (inactive) |
| COc1cc(OC)cc(C(=O)NCc2ccc3c(c2)cc(C)n3C)c1 | 55.2% (inactive) |
| O=S(=O)(NC1CCCCC1N1CCN(c2ccc(F)cc2)CC1)c1ccccc1 (stereo unspecified) | 11.3% (inactive) |
| COc1ccc(-c2ccc(C)cc2)cc1[C@H]1[C@@H]2C=CCC[C@@]2(C)C(=O)N1Cc1ccccc1 | 2.77% (inactive) |
| COc1ccc(-c2ccc(N(C)C)cc2)cc1[C@H]1[C@@H]2C=CCC[C@@]2(C)C(=O)N1Cc1ccccc1 | -2.81% (inactive) |
| CC(Sc1ccc(S(=O)(=O)N2CCOCC2)cc1[N+](=O)[O-])C(=O)O (stereo unspecified) | 1.21% (inactive) |
| O=C(/C=C/c1ccccc1)N1CCC(N2CCC(C(=O)N3CCOCC3)CC2)CC1 | -6.29% (inactive) |
| CCSc1cc(N2CCOCC2)nc(-c2ccccc2)n1 | 8.27% (inactive) |
| O=[N+]([O-])c1ccccc1/C=N/Nc1nc(N2CCCC2)nc(N2CCCC2)n1 | 2.55% (inactive) |
| Cc1cc(C)n(-c2ccccc2[N+](=O)[O-])n1 | -3.52% (inactive) |
| O=C(/C(=C/c1ccc(Cl)cc1)c1nc2ccccc2[nH]1)c1ccccc1 | 0.75% (inactive) |
| O=C(/C(=C\c1ccccc1)c1nc2ccccc2[nH]1)c1ccc(Cl)cc1 | 12.1% (inactive) |
| Nc1nsnc1C(=O)NCCO | -5.83% (inactive) |
| O=C1CS/C(=N/N=C/c2c[nH]c3ccccc23)N1 | 2.46% (inactive) |
| O=C(CSc1n[nH]c(-c2ccccc2)n1)N1CCOCC1 | -3.77% (inactive) |
| O=C(CN1CCCC1)NN=C(c1ccccc1)c1ccccc1 | -2.73% (inactive) |
| CCN(CC)CC(=O)NN=C(c1ccccc1)c1ccccc1 | -1.34% (inactive) |

| SMILES | inhibition |
| --- | --- |
| NC(=S)N=Nc1c(O)[nH]c2c(Br)cc(Br)cc12 | -0.35% (inactive) |
| COc1ccc(C(=O)NCC(=O)NCC(=O)OCC(=O)c2ccc(Br)cc2)cc1 | 7.79% (inactive) |
| Cc1csc(NC(=O)CSCC(=O)O)c1-c1nc2ccccc2s1 | -1.68% (inactive) |
| Cc1csc(NC(=O)COCC(=O)O)c1-c1nc2ccccc2s1 | -5.81% (inactive) |
| Cc1cc(C(=O)OCC(=O)Nc2ccc(F)cc2F)c(C)o1 | 4.91% (inactive) |
| COc1ccc(/C=C/C(=O)NC2CC3CCC2C3)cc1 (stereo unspecified) | 14.7% (inactive) |
| O=C(/C=C/c1ccccc1)NC1CC2CCC1C2 (stereo unspecified) | -10.2% (inactive) |
| Cc1c(C(=O)NC(C(C)C)C(C)C)cccc1[N+](=O)[O-] | -0.36% (inactive) |
| CC1CN(c2ccc(C(=O)c3ccccc3C(=O)O)cc2[N+](=O)[O-])CC(C)O1 (stereo unspecified) | -1.03% (inactive) |
| O=C1CCCC2=C1C(c1ccco1)Nc1ccc(C(=O)c3ccccc3)cc1N2 (stereo unspecified) | 1.55% (inactive) |
| O=C1CCCC2=C1C(c1ccccn1)Nc1ccc(C(=O)c3ccccc3)cc1N2 (stereo unspecified) | -10.7% (inactive) |
| O=C(NCc1cccnc1)c1cccc(OC2CCN(Cc3ccc(CO)o3)CC2)c1 | 3.84% (inactive) |
| CCOC(=O)N1CCc2c(sc(NC(C)=O)c2C(N)=O)C1 | -2.99% (inactive) |
| CCOC(=O)N1CCc2c(sc(NC(=O)C3=COCCO3)c2C(N)=O)C1 | -6.06% (inactive) |
| CCOc1ccccc1NC(=O)COC(=O)CC(NC(N)=O)c1ccc(Cl)cc1 (stereo unspecified) | 3.03% (inactive) |
| COC(=O)c1cc(C(=O)c2cc(F)ccc2O)cn2c(=O)c3c(C)c(C)sc3nc12 | 3.12% (inactive) |
| CCc1c(C)sc2nc3c(C(=O)N4CCOCC4)cc(C(=O)c4ccccc4O)cn3c(=O)c12 | 51.4% (inactive) |
| CC(=NCc1cccnc1)c1c(O)n(-c2ccccc2)c(=O)[nH]c1=O | -3.76% (inactive) |
| COC(=O)c1cc(-c2ccc(OC)cc2)n[nH]1 | -1.36% (inactive) |
| COc1ccc(O)c(-c2cc(-c3ccc(F)cc3)n[nH]2)c1 | 0.76% (inactive) |
| Cc1nc(SCc2c(F)cccc2Cl)n[nH]1 | -11.2% (inactive) |
| CCSC(=Nc1ccccc1)Nc1ccccc1 | -1.05% (inactive) |
| COc1ccc(C(CC(=O)NC(C)c2ccc(-c3ccccc3)cc2)NC(C)=O)cc1 (stereo unspecified) | 3.36% (inactive) |

| SMILES | inhibition |
| --- | --- |
| Cc1nnc(N/N=C/c2c(O)n(-c3cccc(C(F)(F)F)c3)c(=O)c3ccccc23)[nH]c1=O | 3.05% (inactive) |
| Cc1cc(=O)[nH]c(N/N=C/c2c(O)n(-c3ccccc3)c(=O)c3ccccc23)n1 | 31.9% (inactive) |
| CNS(=O)(=O)c1ccc2c(c1)oc(=O)c1cc(S(=O)(=O)NC)ccc12 | -1.49% (inactive) |
| Cn1c(=N)n(CC(=O)c2cccs2)c2ccccc21 | -0.34% (inactive) |
| c1ccc(-c2ccnc3nc(N4CCN(c5ccccc5)CC4)nn23)cc1 | -7.9% (inactive) |
| COc1ccc(-c2ccnc3nc(N4CCOCC4)nn23)cc1 | 1.34% (inactive) |
| C[C@H]1CN([C@@H](C)CO)C(=O)Cc2cc(NS(C)(=O)=O)ccc2O[C@@H]1CN(C)Cc1ccc(Cl)c(Cl)c1 | 4.73% (inactive) |
| COc1ccc(C2=Nn3c(nnc3-c3ccccc3Cl)SC2)cc1OC1CCCC1 | 51.6% (inactive) |
| COc1ccc(C2=Nn3c(nnc3-c3ccccc3OC)SC2)cc1OC1CCCC1 | 63.1% (inactive) |
| COc1ccccc1OP(=O)(Nc1cccnc1)Oc1ccccc1OC | -4.39% (inactive) |
| CCN1CCN(Cc2c(OC)ccc3ccccc23)CC1 | 5.17% (inactive) |
| C[C@H]1COC(=O)[C@H](Cc2ccc(F)cc2)CC/C=C/C[C@@H](CC(=O)N[C@@H](CO)Cc2ccccc2)C(=O)N1 | 7.3% (inactive) |
| CCOc1ccc(C(=O)NCC(=O)N2CCC(C)CC2)cc1OCC | -0.53% (inactive) |
| Cc1csc(NC(=O)Nc2cccc(Cl)c2)n1 | -2.56% (inactive) |
| Fc1ccc(NC(=S)Nc2cccc(Cl)c2)cc1 | 21.8% (inactive) |
| CSc1ncccc1C(=O)OCC(=O)N1CCc2ccccc21 | -3.03% (inactive) |
| O=C(OCC(=O)N1CCc2ccccc21)c1cccnc1Cl | -2.8% (inactive) |
| CC1CCCC(NC(=O)COC(=O)COc2ccc(Br)cc2)C1C (stereo unspecified) | 10.5% (inactive) |
| C/C(CCC12CC3CC(CC(C3)C1)C2)=N\NC(N)=S | -13.2% (inactive) |
| C/C(=N\NC(N)=S)C12CC3CC(CC(C3)C1)C2 | -3.2% (inactive) |
| COc1ccc(/C=C/C(=O)N(CC(C)C)C2CCS(=O)(=O)C2)cc1 (stereo unspecified) | 3.62% (inactive) |
| O=C(NCC1CCCO1)C1CC(=O)N(C2CCCCCC2)C1 (stereo unspecified) | 5.65% (inactive) |
